# Only some compounds are listed: those with a hit (about 21% of all), similar ones and a draw of the others.
# IL-1B inflam inh: blocks inflammasome-driven IL-1 beta release | THP-1 LPS/ATP IL-1B secretion, AlphaLISA, 16 h; active compounds read low | activity change, % at 57.5 µM | actives 4.7% (n = 360,000) | AID 743279; in the data active = activity change below about -50%; inconclusive = mostly about -30% to -49%
#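 THP-1 cells pretreated 1 hr with compounds (up to 57.5 uM final), then stimulated with LPS (250 ng/mL final) plus ATP (1.25 mM final); secreted IL-1B measured by AlphaLISA after 16 hr, decreased signal indicating inhibition.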
# RORgamma inh: inhibitors of mouse ROR gamma transcriptional activity. P51450. Drosophila S2 Gal4-RORgamma UAS-luciferase reporter, 20 h. Potency, µM (titrated, usually from 53.6 µM), usual class: inhibitors. actives 5.4% (n = 310,000). AID 2551; also: nearly all actives have a fitted effect of over 60% in size
# Target sequence (P51450 whole entry, looked up, the tested form may be a part): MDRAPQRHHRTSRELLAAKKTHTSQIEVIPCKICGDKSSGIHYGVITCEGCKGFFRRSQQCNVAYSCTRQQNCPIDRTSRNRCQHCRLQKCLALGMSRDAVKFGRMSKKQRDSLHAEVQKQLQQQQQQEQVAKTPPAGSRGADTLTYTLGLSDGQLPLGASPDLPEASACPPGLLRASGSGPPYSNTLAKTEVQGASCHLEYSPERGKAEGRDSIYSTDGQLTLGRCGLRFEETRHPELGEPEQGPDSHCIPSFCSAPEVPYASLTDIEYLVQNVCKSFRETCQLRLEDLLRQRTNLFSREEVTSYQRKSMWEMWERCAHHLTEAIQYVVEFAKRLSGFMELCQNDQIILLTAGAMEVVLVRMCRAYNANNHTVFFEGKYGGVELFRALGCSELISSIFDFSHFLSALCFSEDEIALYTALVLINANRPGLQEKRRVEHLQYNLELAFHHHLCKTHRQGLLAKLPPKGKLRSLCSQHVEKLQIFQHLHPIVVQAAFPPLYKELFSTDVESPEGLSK
#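 Luminescence from a UAS-regulated Photinus luciferase reporter in stably transfected Drosophila Schneider cells is measured; decreased signal marks ROR gamma inhibition. Fusion expression is induced by 700 uM copper sulfate for 20 hr.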
# DT40 TDP1 CPT: growth inhibition of DT40 Tdp1-/-;hTDP1 cells with camptothecin (screen for TDP1 inhibitors); chicken DT40 Tdp1-/-;hTDP1 cells + 20 nM CPT, ATP luminescence, 48 h; Potency, µM (doses to about 46.2 µM), most hits filed as inhibitors; actives 12% (n = 420,000); AID 686979; also: nearly all actives have a fitted effect of over 55% in size
#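 Chicken DT40 Tdp1-/- cells complemented with human TDP1, 400 cells/well, exposed to compounds plus 20 nM camptothecin for at least 48 h at 37 C; viability read as ATP content by CellTiter-Glo luminescence.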
# Gal4-VP16 FLuc: Gal4-VP16 reporter inhibition counter-screen. actives 3.5% (n = 310,000). Drosophila S2 Gal4-VP16 UAS-luciferase, luminescence, 20 h. Potency, µM (highest dose often 53.6 µM), actives largely listed as inhibitors;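 also: Gal4-VP16 expression switched on by copper sulfate through the metallothionein promoter; nearly all actives have a fitted effect of over 50% in size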
# DT40 TDP1 no CPT: qHTS for Inhibitors of human tyrosyl-DNA phosphodiesterase 1 (TDP1): qHTS in cells in absence of CPT; DT40 Tdp1-/- hTDP1 cells, no CPT, ATP luminescence, 48 h; Potency, µM (highest dose often 46.2 µM), actives largely listed as inhibitors; actives 15% (n = 420,000); AID 686978, 2013; also: nearly all actives have a fitted effect of over 55% in size
#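 Compound effects on proliferation are scored in DT40 Tdp1-/-;hTDP1 cells in the absence of CPT. ATP levels (CellTiter-Glo luminescence) are recorded after a ≥48 hr, 37 °C incubation.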
# ELG1 repair inh: ELG1-dependent DNA repair inhibition; Potency, µM (highest dose often 46.1 µM), hits mostly inhibitors; HEK293T ELG1-luciferase reporter, luminescence, 16 h; DNA damage induced by 5-fluorouridine; AID 504467; actives 2.3% (n = 330,000); also: nearly all actives have a fitted effect of over 55% in size
#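 Step one: seed 2,000 cells per well. Step two: pin-transfer compound or DMSO alongside 5-fluorouridine. Step three: incubate 16 hr, 37 °C, 5% CO2. Step four: add ONE-Glo, wait 30 min, read luminescence.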
# Numbers stand for hits; 0 = inactive; ? = inconclusive; - = no result given; [ ] = another dose, or the depositor's remark. Unless noted, calls follow the shape of the dose curve; as a rule, active = well fitted curve in the direction sought with a large enough effect; inconclusive = small, poorly fitted or top-dose-only effect, or another doubt; inactive = no such curve, though single readings can be large; an effect the other way counts as inactive or inconclusive.
SMILES,IL-1B inflam inh,RORgamma inh,DT40 TDP1 CPT,Gal4-VP16 FLuc,DT40 TDP1 no CPT,ELG1 repair inh
CCCOc1cccc(C(=O)NC(=S)Nc2ccc(N3CCN(C)CC3)cc2)c1,0,0,?,0[10 µM],?,0
Cn1c(=O)[nH]c(=O)c2c1nc(NC1CCCCC1)n2Cc1ccccc1,0,0,?,0,?,0
COc1ccc(-c2csc(C)n2)cc1Br,0,0,0,0,0,?
CCc1nnc(NC(=O)CSc2nnc(-c3ccccc3O)o2)s1,0,0.112µM,0,1.12µM,0,0
Cc1cc(C)nc(SCC(=O)Nc2ncc(Cc3cccc(Cl)c3Cl)s2)n1,0,0,23.1µM,0,18.4µM,0
CCOC(=O)c1cc(S(=O)(=O)Nc2ccc(OC)c(Cl)c2)[nH]n1,-,-,?,-,0,-
COCCn1c(=S)[nH]c2ncccc2c1=O,0,0,0,0,0,?
COc1ccc2nc(C)cc(SCC(=O)N/N=C/c3ccccc3)c2c1,-98,0[10 µM],0,0,?,0
COc1cccc(NC(=O)C2CCCN(c3nnc(-n4c(C)ccc4C)s3)C2)c1 (stereo unspecified),-,-,18.4µM,-,13µM,-
Cc1nc2cc(-c3cccc(Cl)c3)nn2c(N2CCN(C(=O)c3ccco3)CC2)c1C,-,0,-,0,-,?
CCCOc1ccccc1N/C(=N/c1nc(C)cc(C)n1)NC(=O)COc1ccc(OC)cc1,?,0,21µM,?,16µM,?
C[C@@H]1CN([C@@H](C)CO)C(=O)c2cccc(NC(=O)Nc3ccc4c(c3)OCO4)c2O[C@H]1CN(C)S(=O)(=O)c1cn(C)cn1,0,-,?,-,?,?
COc1ccc(-c2cc(C(F)(F)F)nc(SCC(=O)N3CC(C)OC(C)C3)n2)cc1OC (stereo unspecified),0,0,0,0,0,?
CC(=O)c1cccc(NC(=O)c2ccc(N(C)S(=O)(=O)c3ccc(C)cc3)cc2)c1,0,0,?,0,?,16µM
O=C(COC(=O)/C=C/c1ccc(S(=O)(=O)N2CCOCC2)cc1)NCc1ccccc1,0,0,7.3µM,0,13µM,0
CC(Oc1cccc(Cl)c1)C(=O)Nc1ccccc1N1CCCC1 (stereo unspecified),0,-,?,-,?,0
CCCNC(=O)C1(C)CCCN(C(=O)COCc2ccccc2)C1 (stereo unspecified),0,-,0,-,0,-
CCOCCCNC(=O)CCCn1nc(C)n2c(cc3sccc32)c1=O,0,0,0,0,0,0
COc1cccc(/C=N/NC(=O)CNC(=O)C2COc3ccccc3O2)c1O (stereo unspecified),0,0.355µM,5.8µM,0.447µM,3.66µM,0
CCOc1ccc(NC(=O)c2oc3ccccc3c2NC(=O)CC)cc1,-,0,-,0,-,?
O=S(=O)(O)c1cc(OS(=O)(=O)c2ccccc2)cc2ccccc12,0,0,0,0,0,0
CCCCCCCCCCCCCCCC(N)=O,-,0,-,0,-,-
O=C1c2cccc3cccc(c23)C(=O)N1CC1CCN(CC(O)COCc2ccc3c(c2)OCO3)CC1 (stereo unspecified),-81,0,?,0,?,?
Cc1ccc(S(=O)(=O)CCC(=O)Nc2nc(-c3ccccn3)cs2)cc1,0,-,6.5µM,-,5.8µM,?
COc1ccc(CN(C)C(=O)c2ccc(COc3ccccc3)cc2)c(OC)c1,0,0,18.4µM,0,9.2µM,?
SMILES,IL-1B inflam inh,RORgamma inh,DT40 TDP1 CPT,Gal4-VP16 FLuc,DT40 TDP1 no CPT,ELG1 repair inh
COc1ccc(-c2nc3ccccc3n2Cc2ccc(Cl)cc2)cc1,-,-,21µM,-,21µM,-
COc1ccc(/C=N\NC(=O)c2ccccc2Br)cc1COc1c(F)c(F)cc(F)c1F,0,?,?,?,16µM,?
O=C(Cn1nc2c(cc1=O)CCCC2)NCc1ccccc1Cl,-,-,0,-,0,-
COC(=O)c1ccccc1NC(=O)Cn1c(=O)n(CCCC(=O)NCc2ccccc2OC)c(=O)c2ccccc21,-,-,0,-,?,-
COc1cc(OC)c(-c2nc(-c3ccncc3)no2)cc1OC,-,0,?,0,16µM,?
Cn1cc(/C=C/C(=O)c2ccccc2)c2ccccc21,0,?,0,0,?,?
COc1ccccc1N(CC(=O)NCc1ccccc1)S(=O)(=O)c1cccs1,0,-,?,-,?,-
CN(C)c1ccc(CNC(=O)C2CCCN(S(=O)(=O)c3ccc4c(c3)oc(=O)n4C)C2)cc1 (stereo unspecified),-,-,?,-,0,-
O=C(Cc1cccs1)N/N=C/C=C/c1ccccc1[N+](=O)[O-],-,0,0,0,0,?
COc1cccc(/C=N/NC(=S)NCc2ccco2)c1OC,0,3.5µM,?,?,?,?
COc1ccc(-c2nc3ccccc3n2OC(C)C(=O)O)cc1 (stereo unspecified),0,0,0,0,0,?
Cc1ccccc1OCC(=O)NNC(=O)C1CCN(c2ncnc3sc(C)c(C)c23)CC1,0,-,23µM,-,26µM,21µM
CCOc1ccccc1C(=O)NC(C)c1ccc2c(c1)OCO2 (stereo unspecified),0,0,18.4µM,0,?,0
O=Cc1ccc(OC2C=CC(C#Cc3ccccc3)OC2CO)cc1 (stereo unspecified),-,0[10 µM],-,0[10 µM],-,-
CC1=Nc2cc(C(=O)NC3CCCC3)ccc2Sc2ccc(C)cc21,-,-,1.16µM,-,0.92µM,-
CC1(C)CN=c2s/c(=C\c3ccc(Cl)cc3)c(=O)n2C1,-85.5,0,11.6µM,0,18.4µM,?
CCN(C(=O)COC(=O)CNS(=O)(=O)c1ccc(SC)c([N+](=O)[O-])c1)C1CCCCC1,0,-,0,-,0,?
CC(C)c1cccc(C(C)C)c1NC(=S)Nc1cccc(Cl)c1,-,?,?,0,20.6µM,0
CCOC(=O)c1cc(-c2ccccc2)n(CCC(=O)N2CCN(c3ccc(OC)cc3)CC2)c1C,-60,?,15µM,0,23µM,?
COC(=O)Cn1c(=NC(=O)CSC(C)=O)sc2ccccc21,0,0,?,0,?,?
COc1ccc(-c2nsc(NC(=O)c3oc4ccccc4c3C)n2)cc1,-,-,?,-,0,-
Cc1ccc(/C=C/C(=O)Nc2cccc3cccnc23)o1,0,0,12µM,0,12µM,?
Cc1onc(-c2ccccc2)c1C(=O)NCCN1Cc2ccccc2OC(c2ccsc2)C1 (stereo unspecified),-,-,0[9.04 µM],-,15µM,-
O=C(NCCc1ccccc1)c1cc(-c2ccco2)on1,0,?,6.3µM,0,?,?
COC(=O)c1c(NC(NC(=O)C(C)(C)C)C(Cl)(Cl)Cl)sc2c1CCC2 (stereo unspecified),0,?,?,0,?,0

# Screening results deposited in PubChem BioAssay by National Center for Advancing Translational Sciences (NCATS).
